Screens: PubChem, National Center for Advancing Translational Sciences (NCATS)
Many of the other results were omitted from the sample, so hits are more common in it than they were.
Pf Dd2 growth – blocks in vitro growth of P. falciparum Dd2; P. falciparum Dd2 growth, SYBR Green, 72 h; Potency, µM (doses to about 28.9 µM), without a hit: top-dose activity, negative = inhibition, usual class: inhibitors; 4.3% of 120,000 active; active means well fitted inhibition curve with a large enough effect;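 further: plate controls were DMSO vehicle for no effect and reference drug for full effect; nearly all actives have a fitted effect of over 65% in size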
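Readout: SYBR Green fluorescence, 485 nm excitation, 535 nm emission, after ~16 h lysis at 37C. Before that, Dd2-infected red cells (2.5% hematocrit) grew 72 h with compound, 29 uM top final concentration.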
Starred values were filed as active, the others as inactive; i = inactive; [ ] = remark or other dose. Potency means the concentration at half of the fitted maximal effect.

SMILES	Pf Dd2 growth
C[C@@H]1CN(C(=O)c2cc(-c3ccsc3)n[nH]2)CC[C@@]1(O)C1CCOCC1	-8.6%
Cc1ccccc1-n1c(/C=C/c2ccccc2F)nc2ccccc2c1=O	10µM*
O=c1[nH]c2ccccc2n1C1CCN(c2nccc(-c3cccnc3)n2)CC1	11.2µM*
CCC(=O)NCCC1CCN(C(=O)Nc2ccc(C)c(F)c2)CC1	-18.1%
Cc1c(C(C)NC(=O)Cc2c[nH]c3ccccc23)cnn1-c1ccccn1 (stereo unspecified)	-23.9%
CS(=O)(=O)N[C@@H]1[C@@H](NC(=O)CCn2nnc3ccccc32)[C@H]2CCO[C@H]21	-11.2%
Cc1cccc(N(C)C(=O)c2cc(S(=O)(=O)N3CCCC3)cn2C)c1	0.9%
CC1CCN(c2nc3c(S(=O)(=O)c4ccccc4)nnn3c3ccsc23)CC1	9.7%
COCCCNC(=O)C1c2ccccc2C(=O)N(C2CCCC2)C12CCCCC2 (stereo unspecified)	-17.5%
O=C1CCCCC(CNC(=O)c2ccco2)N1 (stereo unspecified)	0.7%
Cc1ccc(Cl)cc1NC(=O)c1sc2nc(C)c(C)c(C)c2c1N	7.8%
Cc1ccc(CNC(=O)CSc2cc(C)[nH]c(=O)n2)cc1	7.5%
Cc1cc(C)n2nc(CC(=O)NCc3cc(-c4ccco4)on3)nc2n1	-7.6%
COc1ccc(NC(=O)CCc2ccnc(N3CCCC3)c2)c(C)c1	-6.1%
CCOc1ccc(-c2cn3c(n2)sc2cc(C(=O)NCCc4ccc(OC)c(OC)c4)ccc23)cc1	3.55µM*
Cc1ccc(CNC(=O)c2nnn(Cc3ccc(F)cc3)c2N)cc1	3.16µM*
CC(C)c1nc(NCCCN2CCCC(C(N)=O)C2)c2cnn(C)c2n1 (stereo unspecified)	-17.7%
CCC(C)NC(=O)c1ccc2c(c1)N(Cc1ccccc1)C(=O)c1ccccc1S2(=O)=O (stereo unspecified)	3.16µM*
COC(=O)c1cc(NC(=O)CCc2c(C)nc3nc(C)nn3c2C)cc(C(=O)OC)c1	i
O=C(O)CCC(=O)N[C@H]1CCN2C(=O)c3cc(-c4ccc5c(c4)OCO5)ccc3NC(=O)[C@H]12	-11.7%
CCOC(=O)c1ccc(N2C(=O)c3[nH]nc(-c4ccc(C)cc4)c3C2c2cccc(F)c2)cc1 (stereo unspecified)	5.01µM*
Cc1nn(C)c(C)c1CCC(=O)N[C@@H]1CN(c2ccncn2)C[C@H]1CN(C)C	30.8%
O=C(Nc1ccc(Br)cc1F)c1ccc2nc(CCc3ccccc3)oc2c1	23.2%
CCc1ccc(-n2c(Cc3ccccc3)nnc2SCc2nc(-c3cccs3)no2)cc1	-13.8%
Cc1cccnc1CN1C[C@@H](F)[C@@H](OCc2nc3ccccc3n2C)C1	i
SMILES	Pf Dd2 growth
O=C(Cn1cc(S(=O)(=O)c2ccc(F)cc2)c(=O)c2cc3c(cc21)OCO3)Nc1ccccc1	19.3%
c1cc(-c2nc(C3CCNC3)no2)ccn1 (stereo unspecified)	i[5.79 µM]
CC(O)CN1CC2(CCC1=O)CCN(C(=O)c1ccnn1C)CC2 (stereo unspecified)	1.4%
COc1ccc(CNC(=O)c2ccc(Sc3ccc(Cl)cc3)c(NC(C)=O)c2)c(OC)c1	8.8%
COCc1cn(C[C@H]2C[C@@H](NS(=O)(=O)c3ccccc3)[C@H](O)[C@@H]2O)nn1	12.4%[44.1 µM]
COc1ccc(Nc2cnc3ccc(-c4ccccc4)nn23)cc1	5.62µM*
COc1cccc(C(=O)N2CCC3(CC2)N=C(c2ccc(C)cc2)NO3)c1	i
O=C(NCC1CCOCC1)c1ccccc1C(F)(F)F	4.7%
Cc1nc(N2CCC(NC(=O)c3ccccc3Cl)CC2)cc(C(F)(F)F)n1	i
COc1ccc(N2CCN(C(=O)CSc3n[nH]c(-c4ccccc4Cl)n3)CC2)cc1	-5.4%
CCCN1CCC2(Cc3ccccc3CN(C(C)=O)C2)C1 (stereo unspecified)	-3.2%
CC1CCC(Nc2ncnc3onc(-c4ccc(Cl)cc4)c23)CC1 (stereo unspecified)	4.47µM*
CCOC(=O)c1ccc(N2C(=O)Cc3cc(OCC)c(OCC)cc3C2c2ccccc2)cc1 (stereo unspecified)	39.8%
CCOCC(=O)N1CCC2(CC1)CN(Cc1ccccc1)CC2CO (stereo unspecified)	-8.1%
Cc1ccccc1C(=O)n1nc(-c2cccnc2)nc1NCc1ccc(F)cc1	23.6%
Cn1cc(CN2C[C@H](C(=O)Nc3nccs3)C[C@@H]2c2cccc(C(F)(F)F)c2)cn1	-26.1%[44.1 µM]
Cc1c(CN2CCOc3ccc(C(=O)NCc4ccccc4F)cc3C2)cnn1C	i
c1cc(CN2C[C@H](c3ccc4c(c3)OCO4)[C@@H]3[C@H]2C2CCN3CC2)ccn1	-14.6%
COc1ccccc1N1CCN(C(=O)C[C@@H]2CCNC[C@@H]2Cc2cc(-c3ccc(F)cc3)on2)CC1	11.2µM*
